Assay [1] is described as follows: viability loss with induced miR-34 in A549 – imaging, A549 dox-inducible miR-34, nuclei and caspase counts, primary screen (AID 1347080;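 active = compounds whose cell count with miR-34 switched on is under 0.7 times the count with it off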). To be noted: A549 miR-34 inducible, Hoechst nuclei count, 48 h.
Assay [2] can be described thus: MELAS cybrid and Rieske KO viability enhancers – cell-based, MELAS cybrids, Rieske KO mouse fibroblasts, CellTiter-Glo, primary screen (AID 1508586).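 Note: z relative to plate mean and SD of compound and empty wells.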 To be noted: low glucose. For orientation: Cellular ATP, detected with luciferase, serves as a proxy for viable cell number.
Assay [3] in a line: blockers of cellular phospholipid synthesis – cell-based, LOPAC library, screen 4, primary screen (AID 1347384; call rule not given here). To be noted: animal cells, phospholipid biosynthesis inhibition screen; at 10 µM.
The nature of assay [4]: chitosan synthesis blockers in C. neoformans – flow cytometry, Cibacron Brilliant Red staining (AID 1347148; call rule not given here;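 note: compound exposure lasted three days at 37 degrees C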). To be noted: Cryptococcus neoformans chitosan, stronger effect = lower value; at 10 µM unless noted. Background: A flow cytometer gives signals particle by particle.
Setting [5] is: stronger effect = lower value, cell number ratio, induced over uninduced.
Setting [6] is: measured here: relative caspase fold change +Dox/-Dox.
Where [7] appears, read: measured here: total cells with miR-34 induction, stronger effect = lower value.
The mark [8] stands for this setting: measured here: total cells without miR-34 induction.
[9] abbreviates: MELAS cybrid survival, CellTiter-Glo 48 h, stronger effect = higher value.
Where [10] appears, read: Rieske KO mouse fibroblast survival, CellTiter-Glo 72 h.

The structures appear in SMILES notation. “And” between values parts separate entries of the source, which are not always exact repeats. Equal entries are not always repeated. The source made the active and inactive calls.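 Rule for the calls, unless noted: active = mean z-score across replicates of 1.96 or higher in either the MELAS or the Rieske mutant cell line; inactive = the rest.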 Starred links: 1 amine or outer side, 2 acyl side, 3 side chain; linkers in the order of their positions; H or OH if unused. Positions of bridges follow the written chain, without caps; N, C: chain ends. Non-standard residues stand in square brackets, D forms with d. Residues, ends and D or L forms follow the SMILES beside them. Chains are numbered I, II in the order given. Actinocin(9to1) = Cc1c2oc3c(C)ccc(C(=O)[*:1])c3nc-2c(C(=O)[*:2])c(N)c1=O; NMeV = CN[C@H](C(=O)O)C(C)C; Sar = CNCC(=O)O

Consider `N=C(N)N`, for which the fold change is 0.954 (inactive) and 0.99 (inactive) in assay [1] (setting [5]); 0.786 and 0.574 in assay [1] (setting [6]). Besides, the cell count is 8580 and 8630 in assay [1] (setting [7]); 9000 and 8720 in assay [1] (setting [8]). For the same compound, the z-score was -0.279 (inactive) in assay [2] (setting [9]) and -0.172 in assay [2] (setting [10]).
For `CN1CCN(C2=Nc3ccccc3Oc3ccc(Cl)cc32)CC1`, in assay [3], the call was inactive. The z-score in assay [2] (setting [9]) is -0.155 (inactive) and 0.0915 (inactive); in assay [2] (setting [10]) it was -0.224 and 0.0483.
As to `COc1cc(-c2ccc(=O)[nH]n2)ccc1OC(F)F`, the fold fluorescence in assay [4] is 7.45 [at 186.4 µM] (inactive). The z-score in assay [2] (setting [9]) is 1.87 (inactive) and 1.14 (inactive); in assay [2] (setting [10]), -0.582 and -0.616.
In the case of `O=C(OCC(O)CO)c1ccccc1Nc1ccnc2cc(Cl)ccc12` (stereo not given), the fold change in assay [1] (setting [5]) is 0.91 (inactive); in assay [1] (setting [6]) it was 1.28. Further, the cell count in assay [1] (setting [7]) stood at 8940; in assay [1] (setting [8]), 9820. Further, the values for the z-score in assay [2] (setting [9]) and in assay [2] (setting [10]) were 1.77 (inactive) and 0.884, respectively.
`Cn1c([N+](=O)[O-])cnc1COC(N)=O`: the fold change in assay [1] (setting [5]) is 0.949 (inactive) and 0.998 (inactive) and 0.92 (inactive); in assay [1] (setting [6]) it was 0.814 and 0.524 and 4.33. Further, the cell count in assay [1] (setting [7]) was 9230 and 8250 and 11400; in assay [1] (setting [8]), 9730 and 8270 and 12400. The z-score in assay [2] (setting [9]) is -0.153 (inactive) and -0.082 (inactive); in assay [2] (setting [10]) it was -0.129 and 0.703.
For the compound `CN(C)/N=N/c1nc[nH]c1C(N)=O`, the fold change in assay [1] (setting [5]) is 0.938 (inactive) and 0.895 (inactive); in assay [1] (setting [6]), 1.29 and 2.08. Further, the cell count is 11400 and 9140 in assay [1] (setting [7]); 12200 and 10200 in assay [1] (setting [8]). In addition, the z-score is 0.302 (inactive) in assay [2] (setting [9]) and 0.971 in assay [2] (setting [10]).
Turning to `O=C1CC2(CCCC2)CC(=O)N1CCCCN1CCN(c2ncccn2)CC1`, the outcome in assay [3] was inactive. For the same compound, the z-score in assay [2] (setting [9]) is 0.0234 (inactive) and -0.506 (inactive) and -2.15 (inactive); in assay [2] (setting [10]) it was -3.18 and -0.781 and 0.669.
Consider `Cc1c2oc3c(C)ccc(C(=O)N[C@@H]4C(=O)N[C@H](C(C)C)C(=O)N5CCC[C@H]5C(=O)N(C)CC(=O)N(C)[C@@H](C(C)C)C(=O)O[C@@H]4C)c3nc-2c(C(=O)N[C@@H]2C(=O)N[C@H](C(C)C)C(=O)N3CCC[C@H]3C(=O)N(C)CC(=O)N(C)[C@@H](C(C)C)C(=O)O[C@@H]2C)c(N)c1=O` (I: T[dV]P[Sar][NMeV] / II: T[dV]P[Sar][NMeV]; ester I:1-I:C, II:1-II:C; linker I:N-II:N via Actinocin(9to1)), for which the fold fluorescence in assay [4] is 23.3 [at 107.6 µM] (inactive).
Take `CCN(CC)Cc1cc(Nc2ccnc3cc(Cl)ccc23)ccc1O`: the fold change is 0.891 (inactive) in assay [1] (setting [5]) and 1.28 in assay [1] (setting [6]). Besides, the cell count in assay [1] (setting [7]) was determined as 7140; in assay [1] (setting [8]) it was 8010. For the same compound, the z-score in assay [2] (setting [9]) was 0.684 (inactive); in assay [2] (setting [10]), 0.737.
In the case of `NC(N)=NC(=O)Cc1c(Cl)cccc1Cl`, in assay [3], the compound was called inactive. Further, the z-score in assay [2] (setting [9]) was -0.203 (inactive) and -0.668 (inactive); in assay [2] (setting [10]), 0.336 and -1.29.
Regarding `CN1CCCCC1CCN1c2ccccc2Sc2ccc(S(C)=O)cc21` (stereo not given), the fold change is 0.812 (inactive) and 0.898 (inactive) and 0.879 (inactive) in assay [1] (setting [5]); 1.32 and 2.22 and 1.93 in assay [1] (setting [6]). In addition, the cell count in assay [1] (setting [7]) was 7930 and 7130 and 7860; in assay [1] (setting [8]) it was 9770 and 7940 and 8940. Also, the z-score in assay [2] (setting [9]) is 0.0731 (inactive) and 0.00466 (inactive); in assay [2] (setting [10]), -0.192 and -0.653.
With `CNCC(O)c1ccc(O)c(O)c1` (stereo not given), the compound was called inactive in assay [3].
Consider `CN1CCN(CC(=O)N2c3ccccc3C(=O)Nc3cccnc32)CC1`, for which the compound was called inactive in assay [3]. The z-score was 0.149 (inactive) and -0.644 (inactive) in assay [2] (setting [9]); -0.103 and -0.194 in assay [2] (setting [10]).
Take `NS(=O)(=O)Cc1noc2ccccc12`: the outcome in assay [3] was inactive. Also, the z-score in assay [2] (setting [9]) was 0.598 (inactive) and -0.977 (inactive) and -0.661 (inactive); in assay [2] (setting [10]) it was -0.432 and -0.0491 and -0.914.
Take `Nc1ccc(C(=O)O)c(O)c1`: the cell count in assay [1] (setting [8]) was 10200 and 11500 and 13800. Also, the z-score in assay [2] (setting [9]) is -0.177 (inactive) and -0.201 (inactive) and 0.567 (inactive); in assay [2] (setting [10]), -0.173 and -0.712 and -0.26.
As for `Cc1scc2c1N(C(=O)CN1CCN(C)CC1)c1ccccc1NC2=O`, the call in assay [3] was inactive. Also, the z-score in assay [2] (setting [9]) is 0.644 (inactive) and 0.966 (inactive); in assay [2] (setting [10]) it was 0.467 and 0.592.
Consider `COC(=O)C1=C(C)NC(C)=C(C(=O)OCC(C)C)C1c1ccccc1[N+](=O)[O-]` (stereo not given), for which the z-score is -0.516 (inactive) and 0.43 (inactive) and -1.18 (inactive) in assay [2] (setting [9]); 0.274 and 1.45 and 0.961 in assay [2] (setting [10]).
In the case of `Nc1ccc(O)c(C(=O)O)c1`, the z-score was -0.293 (inactive) and -0.757 (inactive) and 0.532 (inactive) in assay [2] (setting [9]); 0.059 and -0.214 and -0.391 in assay [2] (setting [10]).
On to `CCN(CC)CCOCCOC(=O)C1(c2ccccc2)CCCC1`, for which, in assay [3], the compound was called inactive. The z-score in assay [2] (setting [9]) is 0.546 (inactive); in assay [2] (setting [10]), 0.186.
Consider `O=C1C(=O)c2ccccc2C(O)=C1C1CCC(c2ccc(Cl)cc2)CC1` (stereo not given), for which the z-score was -0.28 (inactive) and 0.215 (inactive) and 0.186 (inactive) in assay [2] (setting [9]); -0.105 and 0.155 and 0.7 in assay [2] (setting [10]).
For the compound `O=C1c2cccc3c2[C@H](CCC3)CN1[C@@H]1CN2CCC1CC2`, the z-score is 0.942 (inactive) in assay [2] (setting [9]) and 0.737 in assay [2] (setting [10]).
On to `Nc1c(Br)cc(Br)cc1CNC1CCC(O)CC1` (stereo not given), for which the z-score was -0.0247 (inactive) and 0.738 (inactive) and 0.116 (inactive) in assay [2] (setting [9]); -0.062 and -0.225 and -0.64 in assay [2] (setting [10]).

(Values after PubChem BioAssay.)
